{
  "source": "PubChem BioAssay AID1578",
  "about": "(Sanford-Burnham Center for Chemical Genomics, 2009)",
  "note": "In all, about 290,000 compounds went through this assay and about 3,000 (1%) were called active. Only a selection was taken, and actives are over-represented in it overall. Unmarked numbers belong to inactive results. No stated cut-off is given here; in the data, active means inhibition mostly above about 36% (no sharp cut-off); inactive means mostly below about 34%.",
  "data": [
    {"experiment": "NOD1 signaling inhibitors, primary screen, cell-based, luminescence, uHTS (AID 1578);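 further: HEK-293T reporter cells stimulated with the NOD1 agonist gamma-tri-DAP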", "conditions": "NOD1-driven NF-kB luciferase reporter cells, at 4 µM, hits give high values", "values": [
      {"smiles": "Cc1cc(C)cc(NS(=O)(=O)c2ccc3[nH]cc(C(=O)N4CCc5ccccc54)c(=O)c3c2)c1", "inhibition": "3.5%"},
      {"smiles": "Cc1cccc(N2CCN(C(=O)c3ccc4nc(-c5ccco5)c(-c5ccco5)nc4c3)CC2C)c1", "note": "(stereo not drawn)", "inhibition": "60.5% (active)"},
      {"smiles": "O=c1c2[nH]c3ccc(F)cc3c2ncn1CCN1CCOCC1", "inhibition": "-10.5%"},
      {"smiles": "O=C(CCl)N1CCN2C(=O)c3ccccc3C12c1ccc(Cl)cc1", "note": "(stereo not drawn)", "inhibition": "87.1% (active)"},
      {"smiles": "CC(=O)c1ccc(Oc2ccc(C(=O)c3ccc(C)c(C)c3)cc2[N+](=O)[O-])cc1", "inhibition": "69.6% (active)"},
      {"smiles": "CC1(C)CC(=O)C2=C(C1)Nc1ccccc1N=C2", "inhibition": "59.6% (active)"},
      {"smiles": "COc1ccccc1C(=O)Nc1cccnc1", "inhibition": "-35.2%"},
      {"smiles": "Cc1ccccc1C(=O)Nc1ccnn1C1CCN(C2CCSCC2)CC1", "inhibition": "-16.1%"},
      {"smiles": "O=C(NCc1cccnc1)c1ccc(-c2cc(Cl)ccc2Cl)o1", "inhibition": "42.3%"},
      {"smiles": "O=C(NC(=S)Nc1nc(-c2cccc([N+](=O)[O-])c2)cs1)c1cc(Cl)ccc1Cl", "inhibition": "13.4%"},
      {"smiles": "Cc1cc2cc(C)c(NCCNC(=O)c3ccccc3Cl)nc2cc1C", "inhibition": "-21.1%"},
      {"smiles": "O=C1CCN(CCCc2ccccc2)CCN1[C@H](CO)Cc1ccccc1", "inhibition": "-31.4%"},
      {"smiles": "Cc1ccc(CC2C(=O)N(c3cc(Cl)ccn3)C(=O)C2C)cc1", "note": "(stereo not drawn)", "inhibition": "-9.5%"},
      {"smiles": "O=C(NCc1ccccc1)C(=O)Nc1nc(C23CC4CC(CC(C4)C2)C3)cs1", "inhibition": "89.4% (active)"},
      {"smiles": "CCN1C(=O)N(CC)C2C1N(C(C)=O)C(=O)N2C(C)=O", "note": "(stereo not drawn)", "inhibition": "-26.2%"},
      {"smiles": "CCOC(=O)CC1C(=O)NCCN1c1nc2c(C)cccn2c(=O)c1/C=C1\\SC(=S)N(CC(C)C)C1=O", "note": "(stereo not drawn)", "inhibition": "32% (active)"},
      {"smiles": "Nc1nc(Nc2ccc(Cl)cc2)nc(NCCO)c1[N+](=O)[O-]", "inhibition": "3%"},
      {"smiles": "NC(=O)c1cc2ccc(O)cc2oc1=Nc1ccccc1", "inhibition": "92.8% (active)"},
      {"smiles": "COc1ccc(C(=O)NCCOC(C)C)cc1OC1CCN(C(C)=O)CC1", "inhibition": "-13.7%"},
      {"smiles": "COc1cccc(/C=N/Nc2ncccc2[N+](=O)[O-])c1OC", "inhibition": "39.6% (active)"},
      {"smiles": "Cc1ccc(-n2[nH]c(C)c(/C=N/NC(=O)c3cccc([N+](=O)[O-])c3)c2=O)cc1C", "inhibition": "92.8% (active)"},
      {"smiles": "CSc1ccc(C(=O)C2CCCN(C(=O)c3ccc(C)nc3)C2)cc1", "note": "(stereo not drawn)", "inhibition": "-25.1%"},
      {"smiles": "Cc1ccc(C(=O)COC(=O)CN2C(=O)C3C4CC(C(Br)C4Br)C3C2=O)cc1", "note": "(stereo not drawn)", "inhibition": "-29.5%"},
      {"smiles": "O=C(O)c1ccc(C(=O)C(=O)c2ccccc2)cc1", "inhibition": "-2.3%"},
      {"smiles": "CN(c1ncnc(N)c1[N+](=O)[O-])C1CCS(=O)(=O)C1", "note": "(stereo not drawn)", "inhibition": "58% (active)"},
      {"smiles": "CCOc1ccc(CN(C)C(=O)CCl)cc1", "inhibition": "10.8%"},
      {"smiles": "CCOc1ccccc1NC(=S)N(CCCN1CCOCC1)Cc1cn(C)c2ccccc12", "inhibition": "-4.6%"},
      {"smiles": "N#C/C(=C\\c1ccc(OCC(N)=O)cc1)c1ccccc1", "inhibition": "-59.4%"},
      {"smiles": "Oc1ccccc1/C=N/NC(=S)NC1CC2C=CC1C2", "note": "(stereo not drawn)", "inhibition": "-1.4%"},
      {"smiles": "CCCCNC1=CC(=O)C(=O)c2ccccc21", "inhibition": "-7.1%"},
      {"smiles": "CN1CCC(N(C)S(=O)(=O)c2ccc(NC(=O)COc3ccc(F)cc3Cl)cc2)CC1", "inhibition": "-16.5%"},
      {"smiles": "CCCC(=O)Nc1nc2c(s1)COc1ccccc1-2", "inhibition": "48.7%"},
      {"smiles": "CN1C2=CC=CC=CC2=[N+](C)C12C=CC(=[N+]([O-])[O-])C=C2[N+](=O)[O-]", "note": "(stereo not drawn)", "inhibition": "-35.5%"},
      {"smiles": "Cc1ccc(NC(=O)CCCc2nc3ccccc3s2)c(O)c1", "inhibition": "-33.8%"},
      {"smiles": "Cc1cccc(-n2c(C)cc(C(=O)NC3CCCCC3)c2C)c1", "inhibition": "-17.7%"},
      {"smiles": "CCCC(=O)OC/C(O)=C(\\C#N)c1nc2ccccc2[nH]1", "inhibition": "105% (active)"},
      {"smiles": "CCOc1ccc(NC(=O)c2cccnc2Cl)c([N+](=O)[O-])c1", "inhibition": "-27.8%"},
      {"smiles": "C/C(CS(=O)(=O)c1ccccc1)=N\\O", "inhibition": "-22.4%"},
      {"smiles": "CCCCCCc1cc2cc(C(N)=O)c(=N)oc2cc1O", "inhibition": "12.9%"},
      {"smiles": "CCOC(=O)C1=C(N)Oc2cc(O)ccc2C1c1ccc(C)cc1", "note": "(stereo not drawn)", "inhibition": "-17.2%"},
      {"smiles": "COC(=O)NC(=C(Cl)Cl)S(=O)(=O)c1ccccc1", "inhibition": "74.9% (active)"},
      {"smiles": "O=C(CNS(=O)(=O)c1ccc(Br)cc1)Nc1ccc2c(c1)OCCO2", "inhibition": "-27.7%"},
      {"smiles": "Cc1sc2nc(SCC(=O)N(C)Cc3ccccc3)n(-c3ccccc3)c(=O)c2c1C", "inhibition": "3.3%"},
      {"smiles": "Cc1cccc(N(C(=O)CNC(=O)c2ccco2)C(C(=O)NC2CCCC2)c2ccncc2)c1", "note": "(stereo not drawn)", "inhibition": "-12.6%"},
      {"smiles": "Cc1ccc(S(=O)(=O)C(CCC(=O)c2ccc(Cl)cc2)C(N)=O)cc1", "note": "(stereo not drawn)", "inhibition": "9.7%"},
      {"smiles": "O=c1[nH]c2ccc(Cl)cc2c(-c2ccccc2)c1SC(=S)N1CCCCC1", "inhibition": "47%"},
      {"smiles": "Cc1nn(CC(=O)c2ccc(Cl)s2)c(C)c1[N+](=O)[O-]", "inhibition": "-20.3%"},
      {"smiles": "Cc1cc(-c2ccc([N+](=O)[O-])cc2)nc2ccccc12", "inhibition": "-26.6%"},
      {"smiles": "O=C(Nc1ccc(Cc2ccncc2)cc1)c1ccc(S(=O)(=O)N2CCOCC2)cc1", "inhibition": "31.5%"},
      {"smiles": "CCn1c(=O)c(C(=O)Nc2cnccn2)c(O)c2ccccc21", "inhibition": "7.9%"},
      {"smiles": "COc1ccc(-c2nn(CC(=O)Nc3ccc(Cl)c(Cl)c3)c(=O)c3ccccc23)cc1", "inhibition": "15.6%"},
      {"smiles": "Cc1cc(CNC(=O)c2cccc([N+](=O)[O-])c2C)c2ccccc2n1", "inhibition": "2.7%"},
      {"smiles": "CCOc1ccc(N(CC)C(=O)Cc2c(C(=O)O)n(C)c3ccccc23)cc1", "inhibition": "-11.1%"},
      {"smiles": "CCc1nc(SCC(=O)Nc2ccccc2C(=O)OC)n[nH]1", "inhibition": "-16.5%"},
      {"smiles": "COc1cc(CN2CCCC(N3CCN(c4ccc(F)cc4)CC3)C2)ccc1F", "note": "(stereo not drawn)", "inhibition": "61.4%"},
      {"smiles": "COc1ccc(N(C(=O)c2ccco2)C(C(=O)NC2CCCC2)c2cccs2)c(OC)c1", "note": "(stereo not drawn)", "inhibition": "-2.6%"},
      {"smiles": "O=C(c1ccc2c(Cl)c3c(nc2c1)CCCC3)N1CCC(N2CCCCC2)CC1", "inhibition": "-13.1%"},
      {"smiles": "COc1ccc(Br)cc1C(=O)NC(=S)Nc1ccc2[nH]c(=O)[nH]c2c1", "inhibition": "-35.1%"},
      {"smiles": "Cc1ccc(CNC(=O)Nc2ccc(OC(F)(F)F)cc2)n1C", "inhibition": "-21.3%"},
      {"smiles": "CN(c1cccc(Cl)c1)S(=O)(=O)c1cccc(C(=O)Nc2nc3ccccc3[nH]2)c1", "inhibition": "53%"},
      {"smiles": "CCOC(=O)N1CCN=C1SCc1ccc(Cl)c(Cl)c1", "inhibition": "-47.1%"},
      {"smiles": "Cc1[nH]n(-c2cccc(Cl)c2)c(=O)c1-c1ccccc1", "inhibition": "-18%"},
      {"smiles": "COc1cc(/C=C2/SC(=S)N(CC(=O)NC(C)(C)C)C2=O)cc(OC)c1OC", "inhibition": "2.3%"},
      {"smiles": "CCOC(=O)/C(=C\\c1cccc(O)c1)c1nc2sc(C)c(C)c2c(=O)[nH]1", "inhibition": "105% (active)"},
      {"smiles": "O=C(/C=C/c1cccc(OCc2ccccc2)c1)c1cccnc1", "inhibition": "36.4%"},
      {"smiles": "CCn1nc(C(=O)NCC(c2cccs2)N2CCOCC2)c2ccccc2c1=O", "note": "(stereo not drawn)", "inhibition": "-2.4%"},
      {"smiles": "Brc1cccc(-c2nc3cccnc3nc2-c2cccc(Br)c2)c1", "inhibition": "23.6%"},
      {"smiles": "N#CC(=C1N=c2ccccc2=N1)c1c(O)[nH]c2ccccc12", "inhibition": "20%"},
      {"smiles": "Nc1nc(CCl)nc(Nc2ccccc2)n1", "inhibition": "36.6%"},
      {"smiles": "CCOC(=O)C1(Cc2ccccc2C)CCCN(C(=O)c2ccnn2C)C1", "note": "(stereo not drawn)", "inhibition": "-17.1%"},
      {"smiles": "CN1C2=CC=CC=CC2=[N+](C)C12C([N+](=O)[O-])=CC(=[N+]([O-])[O-])C=C2[N+](=O)[O-]", "note": "(stereo not drawn)", "inhibition": "57.4% (active)"},
      {"smiles": "CC(C)Cc1ccc(C(C)C(N)=NCCc2ccccc2)cc1", "note": "(stereo not drawn)", "inhibition": "-10.4%"},
      {"smiles": "COc1ccc(C(=O)N2CCC(C(=O)c3c(C)cc(C)cc3C)CC2)cc1", "inhibition": "-8.8%"},
      {"smiles": "CCOP(=O)(OCC)/C(=N/OC(=O)c1ccccc1C)C(N)=O", "inhibition": "-58.9%"},
      {"smiles": "C=CCc1c(OC(C)=O)c2ccccc2n(C)c1=O", "inhibition": "-38%"},
      {"smiles": "COC(=O)C1CC(c2ccc(Cl)cc2)=NO1", "note": "(stereo not drawn)", "inhibition": "-38.4%"},
      {"smiles": "O=C1C2C3C=CC(CO)(O3)C2C(=O)N1c1ccccc1-c1ccccc1", "note": "(stereo not drawn)", "inhibition": "72.3% (active)"},
      {"smiles": "COCc1cc(C2C(C(=O)c3ccco3)=C(O)C(=O)N2CCOCCO)ccc1O", "note": "(stereo not drawn)", "inhibition": "-32.2%"},
      {"smiles": "COC(=O)c1cccc(NC(=O)NC(=O)c2ccc(Cl)cc2)c1", "inhibition": "11.7%"},
      {"smiles": "Oc1c(Br)cc(Br)cc1C=Nc1cccnc1", "inhibition": "67.4% (active)"},
      {"smiles": "COc1ccc(C(=O)NNC(=O)CN2CCC(n3nnc4cc(C)ccc43)CC2)cc1", "inhibition": "-14.9%"},
      {"smiles": "O=C(c1ccc(S(=O)(=O)Nc2ccccc2)cc1)N1CCCCCCC1", "inhibition": "-14.1%"},
      {"smiles": "Cc1ccc(SCC(=O)Nc2cc([N+](=O)[O-])ccc2O)cc1", "inhibition": "77.2% (active)"},
      {"smiles": "O=C1c2ccccc2C(=O)c2c1ccc1c(=O)n(-c3ccccc3)[nH]c21", "inhibition": "8.9%"},
      {"smiles": "CCCn1c(C)nc2cc(Cl)c(N3CCN(c4nc(-c5ccc(C)cc5)cs4)CC3)cc21", "inhibition": "23.3%"},
      {"smiles": "Cc1[nH]nc(SCC(=O)NCc2ccc(Cl)cc2)c1[N+](=O)[O-]", "inhibition": "-33.8%"},
      {"smiles": "CC(C)OC1(c2ccccc2)OC(=O)c2ccccc21", "note": "(stereo not drawn)", "inhibition": "13.3%"},
      {"smiles": "C=CCNC(=S)N1CCN(c2ccc([N+](=O)[O-])cc2)CC1", "inhibition": "4.7%"},
      {"smiles": "CCOc1ccc(CC(=O)NNC(=S)Nc2ccc(OC)c(OC)c2)cc1", "inhibition": "-36.4%"},
      {"smiles": "CCC1CCCCN1S(=O)(=O)c1ccc(NC(=O)c2cccnc2)cc1", "note": "(stereo not drawn)", "inhibition": "30.5%"},
      {"smiles": "CC1(C)CC(N2CCCCC2)=CC(=[N+]2CCCCC2)C1", "inhibition": "36.9%"},
      {"smiles": "O=C(Nc1ccccc1)c1cnc2ccccc2n1", "inhibition": "-56.8%"},
      {"smiles": "Cc1c(C(C)C)c(=O)n(-c2ccc(S(=O)(=O)NC(C)C)cc2)n1C", "inhibition": "8.6%"},
      {"smiles": "NC(=O)c1c(NC(=O)c2ccccc2Cl)sc2c1CCC2", "inhibition": "-50%"},
      {"smiles": "CCOC(=O)c1c(NC(=O)C(=O)N/N=C/c2ccc(OCC)cc2)sc2c1CCCCC2", "inhibition": "-14.4%"},
      {"smiles": "CCCCNC(=S)N(C)/N=C/c1ccccc1F", "inhibition": "12.5%"},
      {"smiles": "CCOc1ccc(/C(O)=C2/C(=O)C(=O)N(c3ncccn3)C2c2ccc(Cl)cc2)cc1", "note": "(stereo not drawn)", "inhibition": "-1%"},
      {"smiles": "COc1ccc(NC(=O)Nc2cccc3ccccc23)cc1S(N)(=O)=O", "inhibition": "25.8%"}
    ]}
  ]
}
